Measurements published in the supplement of paper PMC11732987, “Enantioselective OTUD7B fragment discovery through chemoproteomics screening and high-throughput optimisation” (Communications Chemistry, 2025).
Unmarked numbers belong to inactive results.

How the values were obtained:
Assay in all cases: log2 ratio of Biotin-Ahx-Ub-VS probe labelling (fragment/DMSO); higher = less target engagement (more negative = stronger competition), active = hit call of the paper (q ≤ 0.05, log2 ratio ≤ -1)
Settings in all cases: compound concentration: 200 uM; treatment time: 3 h
OTUD6B = target: T1, OTUD6B (UniProt Q8N6M0)
T1 sequence (whole entry): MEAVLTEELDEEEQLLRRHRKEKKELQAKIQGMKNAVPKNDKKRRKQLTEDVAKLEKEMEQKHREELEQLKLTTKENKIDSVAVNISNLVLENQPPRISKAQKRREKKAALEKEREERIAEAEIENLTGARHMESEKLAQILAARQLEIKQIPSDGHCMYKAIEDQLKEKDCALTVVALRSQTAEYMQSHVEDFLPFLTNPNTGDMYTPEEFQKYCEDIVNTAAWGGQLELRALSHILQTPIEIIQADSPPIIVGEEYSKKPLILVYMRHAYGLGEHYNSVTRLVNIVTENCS
Outline: (§1)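 Each value is an average log2 ratio of fragment to vehicle, tested by unpaired t-test. The underlying Spectronaut label-free quantities were global-median-normalised, and only proteins with ≥2 unique peptides were included. Triplicate HEK293T lysate samples (495 µg) were exposed to fragment at 200 µM or vehicle for 3 h, then to Biotin-Ahx-Ub-VS at 0.5 µM final for 1 h, before NeutrAvidin enrichment of labelled DUBs, LysC and trypsin digestion, and diaPASEF LC-MS/MS.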

OTUD7B = target: T2, OTUD7B (UniProt Q6GQQ9)
T2 sequence (whole entry): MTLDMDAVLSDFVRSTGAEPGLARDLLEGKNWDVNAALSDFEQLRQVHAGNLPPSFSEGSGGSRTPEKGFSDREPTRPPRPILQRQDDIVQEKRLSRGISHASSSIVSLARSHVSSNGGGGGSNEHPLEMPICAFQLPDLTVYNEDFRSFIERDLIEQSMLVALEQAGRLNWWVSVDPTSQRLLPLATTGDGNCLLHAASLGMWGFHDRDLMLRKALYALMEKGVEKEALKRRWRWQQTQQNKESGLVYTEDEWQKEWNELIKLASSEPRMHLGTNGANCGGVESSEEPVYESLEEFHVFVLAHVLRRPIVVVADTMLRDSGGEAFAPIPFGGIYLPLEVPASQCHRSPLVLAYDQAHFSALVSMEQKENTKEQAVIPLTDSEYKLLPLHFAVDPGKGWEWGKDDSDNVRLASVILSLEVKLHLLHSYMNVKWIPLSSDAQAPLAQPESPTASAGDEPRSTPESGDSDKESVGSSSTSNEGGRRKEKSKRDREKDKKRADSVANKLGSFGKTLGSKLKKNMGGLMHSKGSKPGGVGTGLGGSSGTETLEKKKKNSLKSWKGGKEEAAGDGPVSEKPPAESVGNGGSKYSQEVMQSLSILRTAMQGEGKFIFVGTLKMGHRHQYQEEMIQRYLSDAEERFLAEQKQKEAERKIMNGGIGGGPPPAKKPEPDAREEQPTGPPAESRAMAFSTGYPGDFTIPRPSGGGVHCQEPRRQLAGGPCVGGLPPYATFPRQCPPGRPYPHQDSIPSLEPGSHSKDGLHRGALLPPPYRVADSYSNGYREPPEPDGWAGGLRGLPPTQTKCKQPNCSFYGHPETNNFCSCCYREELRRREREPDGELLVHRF
Outline: as §1

PRPF8 = PRPF8 (UniProt Q6P2Q9)
Outline: as §1

PSMD7 = target: T3, PSMD7 (UniProt P51665)
T3 sequence (whole entry): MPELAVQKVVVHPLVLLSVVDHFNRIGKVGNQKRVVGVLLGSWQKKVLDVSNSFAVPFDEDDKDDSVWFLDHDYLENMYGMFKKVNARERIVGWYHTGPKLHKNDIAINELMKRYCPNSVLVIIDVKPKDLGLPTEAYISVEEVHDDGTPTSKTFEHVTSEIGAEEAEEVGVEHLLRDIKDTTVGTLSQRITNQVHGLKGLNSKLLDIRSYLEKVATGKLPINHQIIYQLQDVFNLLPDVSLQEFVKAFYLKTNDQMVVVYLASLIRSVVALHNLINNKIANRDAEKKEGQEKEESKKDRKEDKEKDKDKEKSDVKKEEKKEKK
Outline: as §1

UCHL1 = UCHL1 (UniProt P09936)
Outline: as §1

UCHL3 = target: T4, UCHL3 (UniProt P15374)
T4 sequence (whole entry): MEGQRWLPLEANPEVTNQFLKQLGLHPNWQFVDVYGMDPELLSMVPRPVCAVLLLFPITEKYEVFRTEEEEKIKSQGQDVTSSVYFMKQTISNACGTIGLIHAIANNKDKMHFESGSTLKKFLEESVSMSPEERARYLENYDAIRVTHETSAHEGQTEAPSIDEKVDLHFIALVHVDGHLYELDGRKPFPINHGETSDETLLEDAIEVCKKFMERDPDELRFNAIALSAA
Outline: as §1

UCHL5 = target: T5, UCHL5 (UniProt Q9Y5K5)
T5 sequence (whole entry): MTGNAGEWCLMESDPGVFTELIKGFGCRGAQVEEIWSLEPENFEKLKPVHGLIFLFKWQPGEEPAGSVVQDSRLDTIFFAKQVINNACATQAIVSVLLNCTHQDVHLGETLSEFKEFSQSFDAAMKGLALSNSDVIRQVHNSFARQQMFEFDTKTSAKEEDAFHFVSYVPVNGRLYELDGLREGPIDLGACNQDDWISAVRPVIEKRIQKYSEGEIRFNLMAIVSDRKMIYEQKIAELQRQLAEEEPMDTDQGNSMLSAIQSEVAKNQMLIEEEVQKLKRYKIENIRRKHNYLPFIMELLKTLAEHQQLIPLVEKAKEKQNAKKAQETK
Outline: as §1

USP10 = USP10 (UniProt Q14694)
Outline: as §1

USP15 = target: T6, USP15 (UniProt Q9Y4E8)
T6 sequence (whole entry): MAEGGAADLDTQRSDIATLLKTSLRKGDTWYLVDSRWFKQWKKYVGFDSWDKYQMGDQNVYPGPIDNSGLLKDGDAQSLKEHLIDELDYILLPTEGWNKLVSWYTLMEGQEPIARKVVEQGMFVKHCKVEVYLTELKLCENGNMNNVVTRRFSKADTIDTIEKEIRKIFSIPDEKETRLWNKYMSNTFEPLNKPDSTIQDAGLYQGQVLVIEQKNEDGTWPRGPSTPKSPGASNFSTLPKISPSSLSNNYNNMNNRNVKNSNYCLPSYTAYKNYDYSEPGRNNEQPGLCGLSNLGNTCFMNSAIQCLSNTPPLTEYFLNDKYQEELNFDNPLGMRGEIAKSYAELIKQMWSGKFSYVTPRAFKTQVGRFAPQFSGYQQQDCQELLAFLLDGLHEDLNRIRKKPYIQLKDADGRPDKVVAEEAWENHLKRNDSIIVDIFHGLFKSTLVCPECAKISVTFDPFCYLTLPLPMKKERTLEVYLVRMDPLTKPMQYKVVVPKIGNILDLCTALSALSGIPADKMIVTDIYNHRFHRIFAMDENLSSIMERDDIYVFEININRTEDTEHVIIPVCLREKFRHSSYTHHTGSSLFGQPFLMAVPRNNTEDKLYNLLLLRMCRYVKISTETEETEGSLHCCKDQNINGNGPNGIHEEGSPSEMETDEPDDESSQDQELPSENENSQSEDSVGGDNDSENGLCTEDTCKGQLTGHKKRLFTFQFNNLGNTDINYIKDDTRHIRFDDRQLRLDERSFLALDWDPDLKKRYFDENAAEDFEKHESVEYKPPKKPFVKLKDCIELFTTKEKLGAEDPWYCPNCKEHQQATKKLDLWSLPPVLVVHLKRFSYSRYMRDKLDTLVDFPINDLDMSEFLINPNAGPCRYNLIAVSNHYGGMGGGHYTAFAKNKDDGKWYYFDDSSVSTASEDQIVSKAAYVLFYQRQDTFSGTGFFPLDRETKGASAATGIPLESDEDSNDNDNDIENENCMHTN
Outline: as §1

USP16 = USP16 (UniProt Q9Y5T5)
Outline: as §1

USP10, sequence (Q14694 whole entry): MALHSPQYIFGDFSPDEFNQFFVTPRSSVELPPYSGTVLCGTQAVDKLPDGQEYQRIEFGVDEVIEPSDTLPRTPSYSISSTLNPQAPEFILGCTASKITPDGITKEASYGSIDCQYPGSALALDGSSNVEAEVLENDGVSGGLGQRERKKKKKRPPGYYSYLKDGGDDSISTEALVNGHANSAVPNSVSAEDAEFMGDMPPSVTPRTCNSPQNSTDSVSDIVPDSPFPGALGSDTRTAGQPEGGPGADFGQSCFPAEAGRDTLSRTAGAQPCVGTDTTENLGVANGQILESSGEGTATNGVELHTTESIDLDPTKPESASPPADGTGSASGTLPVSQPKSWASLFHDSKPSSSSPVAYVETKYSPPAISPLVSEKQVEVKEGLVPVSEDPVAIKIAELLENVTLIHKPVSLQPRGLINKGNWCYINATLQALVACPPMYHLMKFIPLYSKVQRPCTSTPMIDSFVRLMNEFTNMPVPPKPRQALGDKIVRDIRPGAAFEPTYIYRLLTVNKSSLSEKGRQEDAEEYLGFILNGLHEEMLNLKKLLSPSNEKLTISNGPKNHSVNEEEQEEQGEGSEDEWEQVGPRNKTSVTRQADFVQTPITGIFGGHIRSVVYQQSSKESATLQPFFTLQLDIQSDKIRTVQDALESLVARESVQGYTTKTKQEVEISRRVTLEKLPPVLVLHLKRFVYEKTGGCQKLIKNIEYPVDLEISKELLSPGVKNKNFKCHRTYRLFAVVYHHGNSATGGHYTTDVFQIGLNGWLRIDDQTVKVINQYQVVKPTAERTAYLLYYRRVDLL
USP16, sequence (Q9Y5T5 whole entry, looked up): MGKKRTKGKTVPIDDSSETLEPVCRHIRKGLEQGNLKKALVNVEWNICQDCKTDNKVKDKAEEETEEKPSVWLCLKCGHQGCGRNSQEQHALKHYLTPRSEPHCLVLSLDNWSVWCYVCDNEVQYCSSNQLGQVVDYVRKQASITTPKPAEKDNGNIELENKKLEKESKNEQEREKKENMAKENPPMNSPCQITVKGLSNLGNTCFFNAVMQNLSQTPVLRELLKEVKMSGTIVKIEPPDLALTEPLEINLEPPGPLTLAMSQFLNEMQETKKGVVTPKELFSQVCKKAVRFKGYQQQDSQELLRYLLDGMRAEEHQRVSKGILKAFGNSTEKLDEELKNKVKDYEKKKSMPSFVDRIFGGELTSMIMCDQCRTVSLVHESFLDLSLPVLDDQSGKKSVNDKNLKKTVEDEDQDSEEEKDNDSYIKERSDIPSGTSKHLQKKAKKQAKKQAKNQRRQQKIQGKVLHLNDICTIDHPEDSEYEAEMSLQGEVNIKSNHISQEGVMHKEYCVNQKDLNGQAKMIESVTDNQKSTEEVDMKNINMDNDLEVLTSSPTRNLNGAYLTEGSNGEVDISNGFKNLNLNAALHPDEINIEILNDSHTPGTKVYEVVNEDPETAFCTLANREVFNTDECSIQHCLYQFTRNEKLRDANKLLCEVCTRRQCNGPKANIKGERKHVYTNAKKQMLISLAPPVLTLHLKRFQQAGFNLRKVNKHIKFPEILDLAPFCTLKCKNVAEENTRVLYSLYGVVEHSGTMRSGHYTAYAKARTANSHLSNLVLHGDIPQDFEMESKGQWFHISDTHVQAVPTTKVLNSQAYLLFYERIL
UCHL1, sequence (P09936 whole entry, looked up): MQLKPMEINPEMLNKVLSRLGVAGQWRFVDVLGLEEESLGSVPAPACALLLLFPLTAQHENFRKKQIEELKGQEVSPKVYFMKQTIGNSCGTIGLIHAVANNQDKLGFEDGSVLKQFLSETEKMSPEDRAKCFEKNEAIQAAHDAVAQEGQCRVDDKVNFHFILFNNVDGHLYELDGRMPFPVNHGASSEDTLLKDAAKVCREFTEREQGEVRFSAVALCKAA

**Q.** What does the source list for Cc1ccc(C(=O)NCCNC(=O)CCl)cc1?
**A.** log2 ratio of Biotin-Ahx-Ub-VS probe labelling (OTUD6B): -0.182; log2 ratio of Biotin-Ahx-Ub-VS probe labelling (OTUD7B): -0.711; log2 ratio of Biotin-Ahx-Ub-VS probe labelling (PRPF8): -0.064; log2 ratio of Biotin-Ahx-Ub-VS probe labelling (PSMD7): -0.134; log2 ratio of Biotin-Ahx-Ub-VS probe labelling (UCHL1): -1.75 (active); log2 ratio of Biotin-Ahx-Ub-VS probe labelling (UCHL3): 0.104; log2 ratio of Biotin-Ahx-Ub-VS probe labelling (UCHL5): -0.144; log2 ratio of Biotin-Ahx-Ub-VS probe labelling (USP10): -0.111; log2 ratio of Biotin-Ahx-Ub-VS probe labelling (USP15): -0.0554; log2 ratio of Biotin-Ahx-Ub-VS probe labelling (USP16): -0.0901
